Activity calls are given as the source filed them. Rule for the calls: active = hit-call score of the fitted dose curve at least 0.9, where 1 is the maximum; inactive = score below 0.9.
How the values were obtained:
[1] = ATG_PXRE_CIS: Attagene CIS-FACTORIAL HepG2 Assay for human Pregnane X Receptor Element (PXRE) (AID 2282957); conditions: HepG2 Attagene CIS-FACTORIAL PXRE reporter, mRNA; actives raise or lower the signal
How it was run: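 Read-out: fluorescence of reporter-specific RT-PCR products resolved by capillary electrophoresis, fitted bidirectionally relative to DMSO. Human HepG2 liver cells carried transfected cis-promoter reporter units and were exposed to chemicals for 24 h.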

[2] = ATG_RORE_CIS: Attagene CIS-FACTORIAL HepG2 Assay for human RAR-related Orphan Receptor Element (RORE) (AID 2282959); conditions: HepG2 Attagene cis-factorial RORE reporter, mRNA; actives raise or lower the signal
How it was run: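 Readout: fluorescent reporter mRNA by RT-PCR plus capillary electrophoresis, 24 h after dosing transfected HepG2 cells. Endogenous transcription factor activity on a cis promoter element is measured. Gain or loss of signal fitted against DMSO.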

[3] = biological target: Transcription factor Sp1 (Homo sapiens) (UniProt P08047); experiment: ATG_Sp1_CIS: Attagene CIS-FACTORIAL HepG2 Assay for human Specificity Protein 1 (Sp1) (AID 2282961); conditions: HepG2 Sp1 cis-reporter transcription, actives raise or lower the signal
Transcription factor Sp1 (Homo sapiens), sequence (P08047 whole entry, looked up): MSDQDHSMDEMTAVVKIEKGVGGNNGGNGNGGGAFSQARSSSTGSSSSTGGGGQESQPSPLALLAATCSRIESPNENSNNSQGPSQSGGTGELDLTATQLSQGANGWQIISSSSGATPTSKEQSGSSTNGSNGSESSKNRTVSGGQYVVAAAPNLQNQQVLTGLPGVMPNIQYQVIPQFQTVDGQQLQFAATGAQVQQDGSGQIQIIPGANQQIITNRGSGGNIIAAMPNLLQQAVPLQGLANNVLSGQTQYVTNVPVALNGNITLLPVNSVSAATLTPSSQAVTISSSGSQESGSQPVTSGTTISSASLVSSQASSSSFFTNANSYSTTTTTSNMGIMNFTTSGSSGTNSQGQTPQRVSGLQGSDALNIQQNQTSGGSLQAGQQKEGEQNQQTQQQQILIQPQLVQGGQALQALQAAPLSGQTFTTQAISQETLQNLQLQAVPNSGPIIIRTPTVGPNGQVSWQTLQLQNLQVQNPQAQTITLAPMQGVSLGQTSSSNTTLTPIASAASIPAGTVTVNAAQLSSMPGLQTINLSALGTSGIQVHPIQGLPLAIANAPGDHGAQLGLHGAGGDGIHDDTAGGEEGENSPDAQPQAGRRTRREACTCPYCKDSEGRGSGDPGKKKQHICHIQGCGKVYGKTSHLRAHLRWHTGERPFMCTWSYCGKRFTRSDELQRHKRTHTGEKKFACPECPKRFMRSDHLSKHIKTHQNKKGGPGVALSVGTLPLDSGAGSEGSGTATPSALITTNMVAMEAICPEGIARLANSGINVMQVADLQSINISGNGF
How it was run: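 Read-out: fluorescence of 6-FAM-labeled, HpaI-digested RT-PCR products separated by capillary electrophoresis. HepG2 cells carried transfected cis-element reporter units and were exposed to chemicals for 24 h; gain or loss of signal fitted relative to DMSO.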

[4] = ATG_SREBP_CIS: Attagene CIS-FACTORIAL HepG2 Assay for human Sterol Regulatory Element Binding (SREBP) (AID 2282962); conditions: HepG2 Attagene cis-factorial SREBP reporter, mRNA; actives raise or lower the signal
How it was run: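 Readout: fluorescent reporter-transcript peaks resolved by capillary electrophoresis after RT-PCR. Cells were human HepG2 carrying transfected cis-promoter reporter constructs, dosed for 24 h. Gain or loss of signal was fitted against DMSO controls.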

[5] = biological target: Signal transducer and activator of transcription 3 (Homo sapiens) (UniProt P40763); experiment: ATG_STAT3_CIS: Attagene CIS-FACTORIAL HepG2 Assay for human Signal Transducer and Activator of Transcription 3 (STAT3) (AID 2282963); conditions: HepG2, Attagene cis-factorial STAT3 reporter transcription; actives raise or lower the signal
Signal transducer and activator of transcription 3 (Homo sapiens), sequence (P40763 whole entry, looked up): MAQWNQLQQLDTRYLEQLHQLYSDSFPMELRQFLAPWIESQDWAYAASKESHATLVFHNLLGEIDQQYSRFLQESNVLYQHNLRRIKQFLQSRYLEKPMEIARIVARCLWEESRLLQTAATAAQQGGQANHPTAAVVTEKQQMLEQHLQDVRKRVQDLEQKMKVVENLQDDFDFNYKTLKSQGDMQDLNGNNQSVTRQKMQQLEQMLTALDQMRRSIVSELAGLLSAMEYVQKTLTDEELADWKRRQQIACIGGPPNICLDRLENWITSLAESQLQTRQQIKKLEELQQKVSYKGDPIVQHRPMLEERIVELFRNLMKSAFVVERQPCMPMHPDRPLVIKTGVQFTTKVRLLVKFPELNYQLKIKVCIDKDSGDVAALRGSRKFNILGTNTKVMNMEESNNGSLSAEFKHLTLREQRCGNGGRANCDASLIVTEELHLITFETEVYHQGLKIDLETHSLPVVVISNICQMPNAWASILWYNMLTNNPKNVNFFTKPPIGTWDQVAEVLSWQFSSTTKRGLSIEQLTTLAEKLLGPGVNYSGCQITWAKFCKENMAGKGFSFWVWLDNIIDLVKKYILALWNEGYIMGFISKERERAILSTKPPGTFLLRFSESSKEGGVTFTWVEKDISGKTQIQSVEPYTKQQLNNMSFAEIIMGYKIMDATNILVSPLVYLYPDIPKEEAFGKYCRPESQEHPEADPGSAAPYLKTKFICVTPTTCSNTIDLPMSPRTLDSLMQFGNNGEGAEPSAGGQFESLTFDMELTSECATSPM
How it was run: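 Readout is reporter transcript quantified by RT-PCR and capillary electrophoresis, with 6-FAM primer extension and HpaI digestion. Total RNA is taken 24 h after dosing transiently transfected HepG2 carrying cis-regulated reporter units. Bidirectional fit against DMSO.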

[6] = ATG_TA_CIS: Attagene CIS-FACTORIAL HepG2 Assay for human TA Basal Promoter (AID 2282964); conditions: HepG2 Attagene CIS-factorial TA basal promoter reporter; actives raise or lower the signal
How it was run: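 Steps: transfect HepG2 with MRTUs; dose 24 h; isolate RNA, DNase-treat, reverse-transcribe; PCR and FAM-label reporter cDNA; digest with HpaI 2h at 37 C; run capillary electrophoresis. Activity fitted both directions against DMSO.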

[7] = ATG_TCF_b_cat_CIS: Attagene CIS-FACTORIAL HepG2 Assay for human T-Cell-Factor with beta-catenin (TCF/b-cat) (AID 2282965); conditions: HepG2 TCF/beta-catenin cis-reporter transcription, actives raise or lower the signal
How it was run: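 Measured: reporter mRNA in HepG2 transiently transfected with cis-promoter reporter units, 24 h after chemical addition. Fitting was bidirectional, DMSO as negative control.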

[8] = ATG_PPRE_CIS: Attagene CIS-FACTORIAL HepG2 Assay for human Peroxisome Proliferator-activated Response Element (PPRE) (AID 2282958); conditions: HepG2 PPRE cis-element reporter, Attagene transcription factor profiling; actives raise or lower the signal
How it was run: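 Read-out: fluorescent reporter mRNA fragments resolved by capillary electrophoresis after RT-PCR. HepG2 cells carried transiently transfected PPRE-driven cis reporter constructs and were dosed for 24 h; gain or loss of signal fitted relative to DMSO.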

[9] = ATG_Sox_CIS: Attagene CIS-FACTORIAL HepG2 Assay for human SRY-box transcription factor (SOX) (AID 2282960); conditions: HepG2 Attagene cis-factorial SOX reporter, mRNA; actives raise or lower the signal
How it was run: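 Read-out: fluorescent RT-PCR products of SOX1-linked reporter transcripts resolved by capillary electrophoresis, fitted bidirectionally against DMSO. Transiently transfected HepG2 cells, 24 h after chemical exposure, endogenous transcription factor activity.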

Measured: AC50

CCOc1ccc(NC(=O)CC(C)=O)cc1
not listed: [8] | [9]
inactive: all other assays above

COc1cccc(OC)c1O
active: [1] 27 µM
not listed: [7]
inactive: all other assays above

C1=CC2C3C=CC(C3)C2C1 (configuration not stated)
active: [1] 36.3 µM
not listed: [7] | [8]
inactive: all other assays above

CN(C)C(=O)Nc1ccc(Oc2ccc(Cl)cc2)cc1
active: [1] 26.7 µM
not listed: [8]
inactive: all other assays above

CCCCCCC(C)Nc1ccc(Nc2ccccc2)cc1 (configuration not stated)
active: [1] 1.78 µM
inactive: all other assays above

CC(=O)NCCO
not listed: [7]
inactive: all other assays above

O=C(O)CCCCCCCCCCCC(=O)O
inactive: all assays above

COC(CC(C)CCCC(C)(C)O)OC (configuration not stated)
inactive: all assays above

C=C(C)C(=O)OCCOCCOCCOC(=O)C(=C)C
active: [1] 54.8 µM
not listed: [6] | [8]
inactive: all other assays above

OC[C@H]1O[C@@H]2O[C@H]3[C@H](O)[C@@H](O)[C@@H](O[C@H]4[C@H](O)[C@@H](O)[C@@H](O[C@H]5[C@H](O)[C@@H](O)[C@@H](O[C@H]6[C@H](O)[C@@H](O)[C@@H](O[C@H]7[C@H](O)[C@@H](O)[C@@H](O[C@H]8[C@H](O)[C@@H](O)[C@@H](O[C@H]9[C@H](O)[C@@H](O)[C@@H](O[C@H]1[C@H](O)[C@H]2O)O[C@@H]9CO)O[C@@H]8CO)O[C@@H]7CO)O[C@@H]6CO)O[C@@H]5CO)O[C@@H]4CO)O[C@@H]3CO
active: [1] 22.4 µM
not listed: [8]
inactive: all other assays above

O=C1c2ccccc2C(=O)c2c(O)ccc(O)c21
active: [1] 7.05 µM
not listed: [8]
inactive: all other assays above

CS(=O)(=O)c1ccc(Cl)cc1
active: [1] 100 µM
not listed: [3] | [8]
inactive: all other assays above

CCCCCc1ccco1
active: [1] 4.15 µM | [7] 70 µM
not listed: [3]
inactive: all other assays above

CCCCCCC(CO)CCCC (configuration not stated)
active: [1] 33.4 µM
inactive: all other assays above

O=C1OC(=O)c2c(Cl)c(Cl)c(Cl)c(Cl)c21
active: [8] 177 µM
inactive: all other assays above

CC1CCC(C(C)C)C(O)C1 (configuration not stated)
not listed: [1]
inactive: all other assays above

CCC1CCCCC1
inactive: all assays above

c1ccc(CCc2ccccc2)cc1
active: [3] 169 µM
not listed: [1]
inactive: all other assays above

Cc1ccc2c(c1)C(=O)OC2=O
not listed: [1] | [2]
inactive: all other assays above

CC(C)(C)CC(C)(C)c1ccc(OCCOCC[N+](C)(C)Cc2ccccc2)cc1
active: [4] 8.35 µM | [7] 12 µM
not listed: [1] | [2]
inactive: all other assays above

Cc1cc(=O)oc2cc(N(C)C)ccc12
active: [4] 100 µM
not listed: [3]
inactive: all other assays above

CC(C)Nc1nc(N)nc(Cl)n1
not listed: [2]
inactive: all other assays above

CCC(Cl)C(Cl)C(Cl)CC(Cl)C(Cl)C(C)Cl (configuration not stated)
active: [1] 0.885 µM
not listed: [9]
inactive: all other assays above

C=CC(=C)CCCC(C)(C)OC(C)=O
inactive: all assays above

CS(C)=O
inactive: all assays above

CCCCCCCCCCCCCC(=O)OCC(O)CO (configuration not stated)
active: [4] 67 µM
not listed: [1] | [8]
inactive: all other assays above

CN(C)CCOc1ccc(/C(=C(/CCCl)c2ccccc2)c2ccccc2)cc1
active: [1] 1.18 µM
not listed: [9]
inactive: all other assays above

CCCCCC(C)=O
not listed: [3] | [7]
inactive: all other assays above

O=C(O)COCC(=O)O
not listed: [8]
inactive: all other assays above

Reference: PubChem BioAssay (EPA / NIEHS)
